# According to PubChem BioAssay (NCATS):
# Results filed as inconclusive are left out. The source made the active and inactive calls. The call rests on the fitted dose curve; in most records, active means well fitted inhibition curve with a large enough effect; inconclusive means small, poorly fitted or top-dose-only effect; inactive means no such curve, though single readings can be large or run the other way.
# Tested on: Zika virus NS2B-NS3 protease (unlinked complex)
# Experiment: Primary screen GU Rhodamine qHTS for Zika virus inhibitors: Unlinked NS2B-NS3 protease assay (AID 1347159); further: nearly all actives have a fitted effect of over 60% in size
# Conditions: Recombinant ZIKV NS2B-NS3 protease, Rhodamine110 substrate fluorescence; series mostly up to 107 µM; activity change, negative = inhibition: at the top concentration
# Outline: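 Noncovalent NS2B hydrophilic domain–NS3 protease domain complex (25 nM) preincubated 15 min at room temperature with compounds (up to 114 microM) in 10 mM Tris-HCl pH 8.0, 0.01% Tween 20; 1.5 microM Rhodamine110 substrate added, fluorescence change over 15 min fitted to Hill equation.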
# On the % scale 0 is the no-effect control and ±100 the full control effect.
row,SMILES,"activity change, negative = inhibition"
1,N#Cc1cnc2c(Cl)cc(NCc3cn(CCN4CCCCCC4)nn3)cc2c1Nc1ccc(F)c(Cl)c1,-7.95% (inactive)
2,C=C[C@H](/C=C\c1ccc(O)cc1)c1ccc(O)cc1,3.85% (inactive)
3,Nc1ncnc2c1c(-c1ccc(Oc3ccccc3)cc1)nn2[C@@H]1CCCNC1,62.1% (inactive)
4,C=C1CC(=O)C2OC2(C)CC2OC(=O)C(=C)C2C(O)C1OC(=O)/C(C)=C\C (stereo not drawn),14.8% (inactive)
5,Nc1nc(Cl)nc2c1ncn2C1OC(CO)C(O)C1F (stereo not drawn),2.42% (inactive)
6,Cc1csc(N(C(=O)CSc2ccc(-c3ccccc3)nn2)C2CC2)n1,-6.04% (inactive)
7,CC(C)NC(=O)N1CC[C@H](N=C2Nc3cc(F)ccc3N(CC(F)F)c3ccc(Cl)cc32)C1,-25.9% [at 32.5 µM] (inactive)
8,CCCC1(CCC)CCC2(CCN(CCCN(CC)CC)C2)CC1,193% (inactive)
9,O=C([C@@H](Cc1cccc(C(F)(F)F)c1)NS(=O)(=O)c1cc(F)c2c(c1)CCNC2)N1CCCC1,0% (inactive)
10,C[C@@H](N[C@H]1CCCC[C@@H]1NC(=O)c1ccc(Cl)cc1)c1cccc2ccccc12,30.4% (inactive)
11,CC(C)/C=C1\NC(=O)C(C(C)C)n2c1nc1ccccc1c2=O (stereo not drawn),1.2% (inactive)
12,O=C(CCl)Nc1cccc(NC2=NS(=O)(=O)c3ccccc32)c1,-26.6% (inactive)
13,CN(C)Cc1ccc(-c2cnn3c(-c4cccc(NC(=O)c5cccc(C(F)(F)F)c5)c4)ccnc23)cc1,204% (inactive)
14,CCNC1(C(N)=O)CCN(c2ncnc3c2nc(-c2ccccc2Cl)n3-c2ccc(Cl)cc2)CC1,23.7% (inactive)
15,C=C1CC[C@@H]2[C@](C)(CO)[C@H](O)CC[C@@]2(C)[C@@H]1C/C=C1/C(=O)OCC1OC(=O)/C(=C/CO)C(O)C[C@@H]1C(=C)CC[C@@H]2[C@](C)(CO)[C@H](O)CC[C@]21C (stereo partly drawn),-8.23% [at 32.5 µM] (inactive)
16,CC(C)c1cc(-c2ccc(F)c3ccccc23)nc(N)n1,3.25% (inactive)
17,Cc1onc(-c2ccccc2)c1C(=O)N1CCN(c2ccc([N+](=O)[O-])cc2Cl)CC1,-0.143% (inactive)
18,O=C(Nc1cccnn1)N1CCN(c2nccc(-c3ccc(F)c(F)c3)n2)CC1,-1.26% [at 229 µM] (inactive)
19,C=C1CC[C@@H]2[C@](C)(CO)[C@H](O)CC[C@@]2(C)[C@@H]1CC(=O)C1=CCOC1=O,-1.17% (inactive)
20,Nc1nc(O)c(C2=C3C(=Nc4ccccc43)C(=O)NCC2)[nH]1,3.61% (inactive)

row,SMILES,"activity change, negative = inhibition"
1,CC(=O)O[C@H]1[C@@]2(O)C[C@H](C)[C@H](OC(=O)c3ccccc3)[C@@H]2[C@@H](OC(=O)CO)[C@]2(OC(C)=O)C[C@H]3C(=O)C(C)(C)C[C@@H]3[C@@]1(C)[C@H]2OC(C)=O,-4.29% [at 32.5 µM] (inactive)
2,O=c1[nH]c([C@@H]2CCCN2)nc2c1oc1ccc(Cl)cc12,0% (inactive)
3,CCN(Cc1ccccc1)C(=O)Cn1c(=O)n(C)c2cnc(-c3ccccc3)nc21,12.3% (inactive)
4,Cc1cc(C)c(-n2cc(C)c3c(Cl)nc(C)nc32)c(C)c1,-20% (inactive)
5,COc1cc(NC(=O)c2cc(C3CC3)on2)c(OC)cc1Cl,60.4% (inactive)
6,C=C1C(=O)O[C@@H]2/C=C(/C)[C@@H](OC(C)=O)C/C=C(\C)C[C@@H](OC(=O)/C(=C/CO)CO)[C@@H]12,-9.57% [at 57.1 µM] (inactive)
7,O=C(NCCCn1ccnc1)c1cc(-c2ccco2)on1,-2.31% (inactive)
8,Cc1ccccc1C(C(=O)NC1CCCCC1)N(C(=O)Cn1cnc2ccccc21)c1cccc(F)c1 (stereo not drawn),-1.9% (inactive)
9,CN(C)CCn1cc(-c2ccc(F)cc2)c(-n2cccc2)n1,45.7% (inactive)
10,CC(C)(N)c1ncc(-c2ccc(OC(F)(F)F)cc2)[nH]1,81.9% (inactive)
11,Cn1ncc(Cl)c1-c1cc(C(=O)N[C@H](CN)Cc2ccc(F)c(F)c2)sc1Cl,163% (inactive)
12,COc1ccc(Sc2ccc(NC(=O)c3ccccc3Cl)cc2C#N)cc1,9.45% (inactive)
13,O=C(NC[C@H]1CN(c2ccc(N3CCOCC3=O)cc2)C(=O)O1)c1ccc(Cl)s1,-0.167% (inactive)
14,CCN1C(C)(C)CC(Oc2ccc(C(=O)Nc3ccc(NC(=O)Nc4cc(C(C)(C)C)on4)cc3)nc2)CC1(C)C,-26.3% (inactive)
15,C=C1CCC2C(C)(C(=O)O)CCCC2(C)C1CCC1=CCOC1=O (stereo not drawn),61.2% (inactive)
16,COCC(=O)NC/C=C/c1ccc2ncnc(Nc3ccc(Oc4ccc(C)nc4)c(C)c3)c2c1,6.68% (inactive)
17,C=C1C(=O)O[C@@H]2C[C@@]3(C)CCCC(=C)[C@]3(O)C[C@H]12,16.4% (inactive)
18,C=C1C(=O)O[C@@H]2[C@H]3C(C)=CC(=O)C3=C(C)[C@@H](OC(=O)/C(C)=C\C)[C@H](O)[C@@H]12,7.62% (inactive)
19,O=C(C(Cc1cccc(C(F)(F)F)c1)NS(=O)(=O)c1cc(F)c2c(c1)CCNC2)N1CCCC1 (stereo not drawn),40.1% (inactive)

# Tested on: Zika virus NS2B-NS3 protease (linked construct)
# Experiment: Primary screen NINDS Rhodamine qHTS for Zika virus inhibitors (AID 1347160); further: nearly all actives have a fitted effect of over 55% in size
# Conditions: purified NS2B-NS3 protease, Rhodamine110 substrate fluorescence; series mostly up to 57.1 µM; activity change, negative = inhibition: at the top concentration
# Outline: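 Purified linked NS2B-NS3 protease (NS2B hydrophilic domain joined to NS3 protease by flexible linker), 25 nM in 10 mM Tris-HCl pH 8.0, 0.01% Tween 20. Compounds titrated, 15 min preincubation at room temperature; 1.5 microM Rhodamine110 substrate, FITC fluorescence change over 15 min.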
SMILES,"activity change, negative = inhibition",outcome
N#Cc1cnc2c(Cl)cc(NCc3cn(CCN4CCCCCC4)nn3)cc2c1Nc1ccc(F)c(Cl)c1,49% (inactive),
C=C[C@H](/C=C\c1ccc(O)cc1)c1ccc(O)cc1,5% (inactive),
Nc1ncnc2c1c(-c1ccc(Oc3ccccc3)cc1)nn2[C@@H]1CCCNC1,,inactive
C=C1CC(=O)C2OC2(C)CC2OC(=O)C(=C)C2C(O)C1OC(=O)/C(C)=C\C (stereo not drawn),11.8% [at 33.1 µM] (inactive),
Nc1nc(Cl)nc2c1ncn2C1OC(CO)C(O)C1F (stereo not drawn),,inactive
Cc1csc(N(C(=O)CSc2ccc(-c3ccccc3)nn2)C2CC2)n1,-4.84% (inactive),
CC(C)NC(=O)N1CC[C@H](N=C2Nc3cc(F)ccc3N(CC(F)F)c3ccc(Cl)cc32)C1,-0.614% [at 15.1 µM] (inactive),
CCCC1(CCC)CCC2(CCN(CCCN(CC)CC)C2)CC1,796% (inactive),
O=C([C@@H](Cc1cccc(C(F)(F)F)c1)NS(=O)(=O)c1cc(F)c2c(c1)CCNC2)N1CCCC1,12.1% (inactive),
C[C@@H](N[C@H]1CCCC[C@@H]1NC(=O)c1ccc(Cl)cc1)c1cccc2ccccc12,81.3% (inactive),
CC(C)/C=C1\NC(=O)C(C(C)C)n2c1nc1ccccc1c2=O (stereo not drawn),24.7% [at 33.1 µM] (inactive),
O=C(CCl)Nc1cccc(NC2=NS(=O)(=O)c3ccccc32)c1,-16.8% (inactive),
CN(C)Cc1ccc(-c2cnn3c(-c4cccc(NC(=O)c5cccc(C(F)(F)F)c5)c4)ccnc23)cc1,742% (inactive),
CCNC1(C(N)=O)CCN(c2ncnc3c2nc(-c2ccccc2Cl)n3-c2ccc(Cl)cc2)CC1,,inactive
C=C1CC[C@@H]2[C@](C)(CO)[C@H](O)CC[C@@]2(C)[C@@H]1C/C=C1/C(=O)OCC1OC(=O)/C(=C/CO)C(O)C[C@@H]1C(=C)CC[C@@H]2[C@](C)(CO)[C@H](O)CC[C@]21C (stereo partly drawn),,inactive [at 15.1 µM]
CC(C)c1cc(-c2ccc(F)c3ccccc23)nc(N)n1,12.7% (inactive),
Cc1onc(-c2ccccc2)c1C(=O)N1CCN(c2ccc([N+](=O)[O-])cc2Cl)CC1,7.89% (inactive),
O=C(Nc1cccnn1)N1CCN(c2nccc(-c3ccc(F)c(F)c3)n2)CC1,,inactive [at 112 µM]
C=C1CC[C@@H]2[C@](C)(CO)[C@H](O)CC[C@@]2(C)[C@@H]1CC(=O)C1=CCOC1=O,,inactive [at 33.1 µM]
Nc1nc(O)c(C2=C3C(=Nc4ccccc43)C(=O)NCC2)[nH]1,23.1% (inactive),

SMILES,"activity change, negative = inhibition",outcome
CC(=O)O[C@H]1[C@@]2(O)C[C@H](C)[C@H](OC(=O)c3ccccc3)[C@@H]2[C@@H](OC(=O)CO)[C@]2(OC(C)=O)C[C@H]3C(=O)C(C)(C)C[C@@H]3[C@@]1(C)[C@H]2OC(C)=O,,inactive [at 15.1 µM]
O=c1[nH]c([C@@H]2CCCN2)nc2c1oc1ccc(Cl)cc12,,inactive
CCN(Cc1ccccc1)C(=O)Cn1c(=O)n(C)c2cnc(-c3ccccc3)nc21,32.6% (inactive),
Cc1cc(C)c(-n2cc(C)c3c(Cl)nc(C)nc32)c(C)c1,,inactive
COc1cc(NC(=O)c2cc(C3CC3)on2)c(OC)cc1Cl,28.7% (inactive),
C=C1C(=O)O[C@@H]2/C=C(/C)[C@@H](OC(C)=O)C/C=C(\C)C[C@@H](OC(=O)/C(=C/CO)CO)[C@@H]12,11.2% [at 33.1 µM] (inactive),
O=C(NCCCn1ccnc1)c1cc(-c2ccco2)on1,8.3% (inactive),
Cc1ccccc1C(C(=O)NC1CCCCC1)N(C(=O)Cn1cnc2ccccc21)c1cccc(F)c1 (stereo not drawn),15.6% (inactive),
CN(C)CCn1cc(-c2ccc(F)cc2)c(-n2cccc2)n1,-20.1% (inactive),
CC(C)(N)c1ncc(-c2ccc(OC(F)(F)F)cc2)[nH]1,88.1% (inactive),
Cn1ncc(Cl)c1-c1cc(C(=O)N[C@H](CN)Cc2ccc(F)c(F)c2)sc1Cl,338% (inactive),
COc1ccc(Sc2ccc(NC(=O)c3ccccc3Cl)cc2C#N)cc1,11.5% (inactive),
O=C(NC[C@H]1CN(c2ccc(N3CCOCC3=O)cc2)C(=O)O1)c1ccc(Cl)s1,41% (inactive),
CCN1C(C)(C)CC(Oc2ccc(C(=O)Nc3ccc(NC(=O)Nc4cc(C(C)(C)C)on4)cc3)nc2)CC1(C)C,41.5% (inactive),
C=C1CCC2C(C)(C(=O)O)CCCC2(C)C1CCC1=CCOC1=O (stereo not drawn),30.2% [at 33.1 µM] (inactive),
COCC(=O)NC/C=C/c1ccc2ncnc(Nc3ccc(Oc4ccc(C)nc4)c(C)c3)c2c1,20.9% (inactive),
C=C1C(=O)O[C@@H]2C[C@@]3(C)CCCC(=C)[C@]3(O)C[C@H]12,14% (inactive),
C=C1C(=O)O[C@@H]2[C@H]3C(C)=CC(=O)C3=C(C)[C@@H](OC(=O)/C(C)=C\C)[C@H](O)[C@@H]12,12.3% [at 33.1 µM] (inactive),
O=C(C(Cc1cccc(C(F)(F)F)c1)NS(=O)(=O)c1cc(F)c2c(c1)CCNC2)N1CCCC1 (stereo not drawn),,inactive
